Experimental data from PubChem BioAssay AID1117353 (Cheminformatics & Chemogenomics Research Group (CCRG), …, 2015).
Values without a mark were called inactive. Active and inactive are the calls of the source. Cut-off read from the data, not from the text of the source: active = inhibition above about 50%; inactive = the rest.

Target: Vascular endothelial growth factor receptor 2 (Homo sapiens) (UniProt P35968)
Assay: VEGFR2 inhibitors, primary assay, biochemical, Homo sapiens, LANCE Ultra TR-FRET, NPC library (AID 1117353)
Settings: LANCE Ultra TR-FRET kinase assay; at 20 µM (top of the series)

Vascular endothelial growth factor receptor 2 (Homo sapiens), sequence (P35968 whole entry, looked up): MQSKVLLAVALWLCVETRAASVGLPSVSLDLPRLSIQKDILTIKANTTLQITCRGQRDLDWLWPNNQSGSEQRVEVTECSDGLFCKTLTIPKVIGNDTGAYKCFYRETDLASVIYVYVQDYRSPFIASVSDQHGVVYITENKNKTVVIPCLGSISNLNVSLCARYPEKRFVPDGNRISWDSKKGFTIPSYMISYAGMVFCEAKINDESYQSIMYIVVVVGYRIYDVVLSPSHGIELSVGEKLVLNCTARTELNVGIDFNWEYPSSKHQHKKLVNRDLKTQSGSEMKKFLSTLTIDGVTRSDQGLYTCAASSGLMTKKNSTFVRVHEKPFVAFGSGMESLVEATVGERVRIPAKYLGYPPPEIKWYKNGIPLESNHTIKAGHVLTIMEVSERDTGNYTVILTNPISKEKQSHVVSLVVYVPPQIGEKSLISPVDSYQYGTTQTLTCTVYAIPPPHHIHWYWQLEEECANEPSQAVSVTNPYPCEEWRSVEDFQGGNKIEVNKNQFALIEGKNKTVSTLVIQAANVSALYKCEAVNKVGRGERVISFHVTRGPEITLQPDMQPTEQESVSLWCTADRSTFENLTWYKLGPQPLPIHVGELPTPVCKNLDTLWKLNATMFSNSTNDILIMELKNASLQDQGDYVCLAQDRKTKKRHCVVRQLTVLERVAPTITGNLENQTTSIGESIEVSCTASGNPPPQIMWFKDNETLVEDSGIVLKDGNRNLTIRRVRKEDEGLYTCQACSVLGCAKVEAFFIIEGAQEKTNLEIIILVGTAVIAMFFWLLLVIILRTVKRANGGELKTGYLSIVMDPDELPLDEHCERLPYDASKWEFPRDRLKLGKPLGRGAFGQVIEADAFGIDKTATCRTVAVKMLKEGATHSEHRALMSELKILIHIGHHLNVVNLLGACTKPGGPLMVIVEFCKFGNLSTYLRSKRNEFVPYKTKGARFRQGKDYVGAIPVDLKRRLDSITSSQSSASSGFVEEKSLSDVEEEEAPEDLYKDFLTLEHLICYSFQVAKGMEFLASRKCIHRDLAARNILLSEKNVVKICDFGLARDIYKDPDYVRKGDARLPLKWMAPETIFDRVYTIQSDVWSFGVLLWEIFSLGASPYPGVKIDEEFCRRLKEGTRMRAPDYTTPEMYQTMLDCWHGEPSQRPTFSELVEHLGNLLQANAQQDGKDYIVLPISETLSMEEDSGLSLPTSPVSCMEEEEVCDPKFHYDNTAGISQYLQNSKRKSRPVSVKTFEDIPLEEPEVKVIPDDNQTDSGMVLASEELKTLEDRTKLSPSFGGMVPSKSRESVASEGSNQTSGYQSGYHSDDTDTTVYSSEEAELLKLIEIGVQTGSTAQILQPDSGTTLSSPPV

Row | SMILES | inhibition
1 | C[n+]1c2cc(N)ccc2cc2ccc(N)cc21 (tested in a mixture with another compound) | -22%
2 | Nc1nc(=S)c2[nH]cnc2[nH]1 | -5.99%
3 | S=c1nc[nH]c2nc[nH]c12 | 15.9%
4 | C=CC(=O)Nc1cc2c(Nc3ccc(F)c(Cl)c3)ncnc2cc1OCCCN1CCOCC1 | 98.7% (active)
5 | COc1cc(-c2ccc(=O)[nH]n2)ccc1OC(F)F | -22.3%
6 | CCCN(CCC)C(=O)C(CCC(=O)OCCCN1CCN(CCOC(=O)Cc2c(C)n(C(=O)c3ccc(Cl)cc3)c3ccc(OC)cc23)CC1)NC(=O)c1ccccc1 (stereo not given) | -17.9%
7 | COc1cccc2c1C(=O)c1c(O)c3c(c(O)c1C2=O)C[C@@](O)(C(C)=O)C[C@@H]3O[C@H]1C[C@H](N)[C@H](O)[C@H](C)O1 | 14%
8 | O=c1[nH]c(=O)n([C@H]2C[C@H](O)[C@@H](CO)O2)cc1C(F)(F)F | -17.7%
9 | COc1ccc2cc1Oc1ccc(cc1)C[C@H]1c3c(cc4c(c3Oc3cc5c(cc3OC)CCN(C)[C@@H]5C2)OCO4)CCN1C | 30.3%
10 | CCCCCCCCCCCCCC[N+](C)(C)C | 11.2%
11 | CC(=O)Oc1ccc(C2(c3ccc(OC(C)=O)cc3)Oc3ccccc3NC2=O)cc1 | -14.8%
12 | Oc1c(I)cc(I)c2cccnc12 | 0.24%
13 | O=[N+]([O-])c1ccc(O)c2ncccc12 | 11.1%
14 | Cc1cc(=O)c2c(O)c3c(O)cc(=O)c4c3c3c(cc(O)c1c23)C(C)(C)C=4O | 22.3%
15 | CCC(C)n1ncn(-c2ccc(N3CCN(c4ccc(OC[C@H]5CO[C@](Cn6cncn6)(c6ccc(Cl)cc6Cl)O5)cc4)CC3)cc2)c1=O (stereo not given in full) | 22.4%
16 | CCCSc1ccc2nc(NC(=O)OC)[nH]c2c1 | -6.58%
17 | C[C@@]12C(=O)OC(=O)[C@]1(C)C1CCC2O1 | -15.1%
18 | O=C(Nc1ccc([N+](=O)[O-])cc1Cl)c1cc(Cl)ccc1O | 5.08%
19 | O=c1c(-c2ccccc2)c1-c1ccccc1 | 28.3%
20 | COc1ccc(-c2ccc3cc(C(=O)O)ccc3c2)cc1C12CC3CC(CC(C3)C1)C2 | 96.3% (active)
21 | CCN(CC)CCNc1ccc(CO)c2sc3ccccc3c(=O)c12 | 7.72%
22 | CCCCCCNC(=O)n1cc(F)c(=O)[nH]c1=O | -15.1%
23 | O=C(CCCCCCC(=O)Nc1ccccc1)NO | -32.6%
24 | Oc1c(Cl)cc(Cl)cc1Sc1cc(Cl)cc(Cl)c1O | 60.4% (active)
25 | COc1cc([C@@H]2c3cc4c(cc3[C@H](O)[C@H]3COC(=O)[C@H]23)OCO4)cc(OC)c1OC | 28.2%
